# Residue numbers refer to the chain shown, from its start.
# Experiments:
# Assay in all cases: yeast three-hybrid, YBZ-1, SC-Leu-His + 0.5 mM 3-AT, 4 days
# Details in all cases: tags: N-Gal4 AD-HA kept; label: inside an RPR1-promoter hybrid RNA with tandem MS2 sites; ssRNA
# PUM1 PUF domain R6-RRK = target: T1, PUM1 PUF domain R6-RRK (Homo sapiens, UniProt Q14671 828-1176, N1043R;Y1044R;Q1047K)
# T1 sequence: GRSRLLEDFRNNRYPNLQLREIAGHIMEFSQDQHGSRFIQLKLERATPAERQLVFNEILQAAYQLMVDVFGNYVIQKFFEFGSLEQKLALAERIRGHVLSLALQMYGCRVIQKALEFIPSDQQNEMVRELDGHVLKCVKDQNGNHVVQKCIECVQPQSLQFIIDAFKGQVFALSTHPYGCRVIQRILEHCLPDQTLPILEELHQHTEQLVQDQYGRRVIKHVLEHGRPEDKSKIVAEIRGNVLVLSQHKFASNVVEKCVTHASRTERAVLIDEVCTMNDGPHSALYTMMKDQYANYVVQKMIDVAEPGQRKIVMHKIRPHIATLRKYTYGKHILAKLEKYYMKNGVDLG
# Outline: (§1)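 Pumilio-1 PUF domain libraries, randomized (NNK) at the three base-contacting residues of each repeat, were co-expressed with matching RNA elements from a centromeric plasmid in strain YBZ-1 (LexA–MS2 coat fusion, HIS3 reporter). Transformants were plated on SC-Leu (input) and SC-Leu-His + 0.5 mM 3-AT (selection) for four days, and repeat regions were PCR-amplified and Illumina-sequenced. The interaction score is the log2 change in variant frequency from input to selection, with pseudocount 1 where absent.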
# PUM1 PUF domain R5-RHL = PUM1 PUF domain R5-RHL (Homo sapiens, UniProt Q14671 828-1176, C1007R;R1008H;Q1011L)
# Outline: as §1
# PUM1 PUF domain R6-TWT = target: T2, PUM1 PUF domain R6-TWT (Homo sapiens, UniProt Q14671 828-1176, N1043T;Y1044W;Q1047T)
# T2 sequence: T1 sequence with R216T, R217W, K220T
# Outline: as §1
# PUM1 PUF domain R5-HRE = PUM1 PUF domain R5-HRE (Homo sapiens, UniProt Q14671 828-1176, C1007H;Q1011E)
# Outline: as §1
# PUM1 PUF domain R5-KGK = PUM1 PUF domain R5-KGK (Homo sapiens, UniProt Q14671 828-1176, C1007K;R1008G;Q1011K)
# Outline: as §1
# PUM1 PUF domain R8-RRS = PUM1 PUF domain R8-RRS (Homo sapiens, UniProt Q14671 828-1176, N1122R;Y1123R;Q1126S)
# Outline: as §1
# PUM1 PUF domain R6-CWV = target: T3, PUM1 PUF domain R6-CWV (Homo sapiens, UniProt Q14671 828-1176, N1043C;Y1044W;Q1047V)
# T3 sequence: T1 sequence with R216C, R217W, K220V
# Outline: as §1
# PUM1 PUF domain R6-CWW = target: T4, PUM1 PUF domain R6-CWW (Homo sapiens, UniProt Q14671 828-1176, N1043C;Y1044W;Q1047W)
# T4 sequence: T1 sequence with R216C, R217W, K220W
# Outline: as §1
# PUM1 PUF domain R8-ARR = PUM1 PUF domain R8-ARR (Homo sapiens, UniProt Q14671 828-1176, N1122A;Y1123R;Q1126R)
# Outline: as §1
# PUM1 PUF domain R1-RRC = PUM1 PUF domain R1-RRC (Homo sapiens, UniProt Q14671 828-1176, S863R;Q867C)
# Outline: as §1
sequence,measurement,setting,value
GGCUAGAACUAGUGGAUCCCCCGGCGCCCGGCGGCUCGAGCCCGGGUAAGUGCAAAUAGUCUGCAUGCCGCCGGGCGCCAUGCCUGCAGGUCGACUCUAGAAAACAUG,binding signal,PUM1 PUF domain R6-RRK,4.5 log2 enrichment (interaction score)
GGCUAGAACUAGUGGAUCCCCCGGCGCCCGGCGGCUCGAGCCCGGGUAAGUGUAAAUAGUCUGCAUGCCGCCGGGCGCCAUGCCUGCAGGUCGACUCUAGAAAACAUG,binding signal,PUM1 PUF domain R5-RHL,3.44 log2 enrichment (interaction score)
same,binding signal,PUM1 PUF domain R6-TWT,1.62 log2 enrichment (interaction score)
same,binding signal,PUM1 PUF domain R5-HRE,2.59 log2 enrichment (interaction score)
same,binding signal,PUM1 PUF domain R5-KGK,1.56 log2 enrichment (interaction score)
same,binding signal,PUM1 PUF domain R8-RRS,1.39 log2 enrichment (interaction score)
same,binding signal,PUM1 PUF domain R6-CWV,3.39 log2 enrichment (interaction score)
same,binding signal,PUM1 PUF domain R6-CWW,3.56 log2 enrichment (interaction score)
same,binding signal,PUM1 PUF domain R8-ARR,1.18 log2 enrichment (interaction score)
GGCUAGAACUAGUGGAUCCCCCGGCGCCCGGCGGCUCGAGCCCGGGUAAGUGAAAAUAGUCUGCAUGCCGCCGGGCGCCAUGCCUGCAGGUCGACUCUAGAAAACAUG,binding signal,PUM1 PUF domain R6-TWT,4.15 log2 enrichment (interaction score)
same,binding signal,PUM1 PUF domain R6-CWV,1.98 log2 enrichment (interaction score)
GGCUAGAACUAGUGGAUCCCCCGGCGCCCGGCGGCUCGAGCCCGGGUAAGUGUCAAUAGUCUGCAUGCCGCCGGGCGCCAUGCCUGCAGGUCGACUCUAGAAAACAUG,binding signal,PUM1 PUF domain R5-RHL,5.23 log2 enrichment (interaction score)
same,binding signal,PUM1 PUF domain R5-HRE,4.28 log2 enrichment (interaction score)
same,binding signal,PUM1 PUF domain R5-KGK,4.24 log2 enrichment (interaction score)
GGCUAGAACUAGUGGAUCCCCCGGCGCCCGGCGGCUCGAGCCCGGGUAAGUGUAAAUCGUCUGCAUGCCGCCGGGCGCCAUGCCUGCAGGUCGACUCUAGAAAACAUG,binding signal,PUM1 PUF domain R1-RRC,2.87 log2 enrichment (interaction score)
GGCUAGAACUAGUGGAUCCCCCGGCGCCCGGCGGCUCGAGCCCGGGUAAGCGUAAAUAGUCUGCAUGCCGCCGGGCGCCAUGCCUGCAGGUCGACUCUAGAAAACAUG,binding signal,PUM1 PUF domain R8-RRS,3.27 log2 enrichment (interaction score)
same,binding signal,PUM1 PUF domain R8-ARR,2.33 log2 enrichment (interaction score)
GGCUAGAACUAGUGGAUCCCCCGGCGCCCGGCGGCUCGAGCCCGGGUAAGUGUUAAUAGUCUGCAUGCCGCCGGGCGCCAUGCCUGCAGGUCGACUCUAGAAAACAUG,binding signal,PUM1 PUF domain R5-KGK,1.81 log2 enrichment (interaction score)
GGCUAGAACUAGUGGAUCCCCCGGCGCCCGGCGGCUCGAGCCCGGGUAAGUGUAAAUUGUCUGCAUGCCGCCGGGCGCCAUGCCUGCAGGUCGACUCUAGAAAACAUG,binding signal,PUM1 PUF domain R1-RRC,2.93 log2 enrichment (interaction score)
